Common to all, as to parameters: scale not given: direction of the effect not stated beside the values
Test [1] addresses Protein translocase subunit SecA (Escherichia coli (strain K12)) (UniProt P10408). Description: Assay to Identify E. coli SecA ATPase Inhibitors. The class given is functional. The settings on record: 30 µM.
The target of test [2] is T1, Ubiquitin-activating enzyme e1, putative (Leishmania donovani (strain BPK282A1)) (UniProt E9BSI1).
T1 sequence (whole entry): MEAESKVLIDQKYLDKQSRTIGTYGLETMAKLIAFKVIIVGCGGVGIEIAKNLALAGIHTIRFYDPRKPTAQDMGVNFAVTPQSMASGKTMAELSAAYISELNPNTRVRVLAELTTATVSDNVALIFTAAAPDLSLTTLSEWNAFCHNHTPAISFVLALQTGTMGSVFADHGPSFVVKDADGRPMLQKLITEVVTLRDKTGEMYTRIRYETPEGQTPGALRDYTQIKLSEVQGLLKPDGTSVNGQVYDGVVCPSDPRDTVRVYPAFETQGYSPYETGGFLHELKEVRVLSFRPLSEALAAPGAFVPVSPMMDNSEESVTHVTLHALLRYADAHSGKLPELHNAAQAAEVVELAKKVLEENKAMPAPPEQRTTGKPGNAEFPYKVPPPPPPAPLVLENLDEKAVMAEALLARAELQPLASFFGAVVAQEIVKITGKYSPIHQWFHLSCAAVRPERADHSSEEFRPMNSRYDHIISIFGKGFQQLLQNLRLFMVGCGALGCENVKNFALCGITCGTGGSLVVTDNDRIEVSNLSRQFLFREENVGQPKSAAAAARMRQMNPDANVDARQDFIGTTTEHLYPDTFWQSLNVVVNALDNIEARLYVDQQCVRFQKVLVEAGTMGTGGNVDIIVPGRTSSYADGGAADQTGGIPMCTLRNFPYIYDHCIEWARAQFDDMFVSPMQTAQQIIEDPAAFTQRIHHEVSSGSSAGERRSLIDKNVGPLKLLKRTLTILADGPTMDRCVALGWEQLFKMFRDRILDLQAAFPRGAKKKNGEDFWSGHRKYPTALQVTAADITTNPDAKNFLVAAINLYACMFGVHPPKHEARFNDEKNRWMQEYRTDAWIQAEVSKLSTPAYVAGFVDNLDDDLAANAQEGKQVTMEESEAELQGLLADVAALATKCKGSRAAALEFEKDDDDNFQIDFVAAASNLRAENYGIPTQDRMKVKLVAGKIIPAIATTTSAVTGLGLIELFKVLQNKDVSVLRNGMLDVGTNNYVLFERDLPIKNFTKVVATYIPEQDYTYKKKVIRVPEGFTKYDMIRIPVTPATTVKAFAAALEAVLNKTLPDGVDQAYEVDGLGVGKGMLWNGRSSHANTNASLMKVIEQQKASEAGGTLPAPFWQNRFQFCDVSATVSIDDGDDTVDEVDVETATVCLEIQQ
Description: Leishmania donovani Ubiquitin Activating Enzyme (LdE1). The format is functional. The settings on record: 30 µM.

Test [3] concerns the target AMP-activated protein kinase, AMPK (Homo sapiens) (UniProt P54646+O43741+P54619+Q9UGJ0+Q9Y478+Q13131+Q9UGI9). Description: AMP-dependent Kinase enzyme assay. An in vitro enzyme assay that detects ADP turnover that is directly proportional to AMPK activity. This uses naive AMPK that is activated during the assay with MK-8722. The format is functional. The settings on record: 30 µM.

The target of test [4] is Sialic acid-binding Ig-like lectin 9 (Homo sapiens) (UniProt Q9Y336). Description: Hs-Siglec9 ALPHAscreen SOP 20170721. The settings on record: 10 µM. Background: In Alpha technology, singlet oxygen from a donor bead excites a nearby acceptor bead.
Chain of Sialic acid-binding Ig-like lectin 9 (Homo sapiens) (Q9Y336 whole entry): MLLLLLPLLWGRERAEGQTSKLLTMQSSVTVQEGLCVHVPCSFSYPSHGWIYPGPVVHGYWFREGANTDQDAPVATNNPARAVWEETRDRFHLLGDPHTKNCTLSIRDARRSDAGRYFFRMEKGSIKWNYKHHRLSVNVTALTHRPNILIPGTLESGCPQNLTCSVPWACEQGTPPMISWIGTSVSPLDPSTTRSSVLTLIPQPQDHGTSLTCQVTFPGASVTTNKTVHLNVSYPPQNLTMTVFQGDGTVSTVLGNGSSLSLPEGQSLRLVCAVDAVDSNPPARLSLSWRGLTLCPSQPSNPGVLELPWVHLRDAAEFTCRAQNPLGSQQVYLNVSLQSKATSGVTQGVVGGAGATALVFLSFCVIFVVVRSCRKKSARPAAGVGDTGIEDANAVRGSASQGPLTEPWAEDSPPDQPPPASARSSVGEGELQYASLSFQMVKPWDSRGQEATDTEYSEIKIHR
Another test has as its system Trypanosoma cruzi. Description: Trypanosoma cruzi phosphomannomutase and mannose-1-phosphate guanylyltransferase assay. The format is functional. The settings on record: 10 µM.
Test [5] has as its target T2, Arginase-2, mitochondrial (Homo sapiens) (UniProt P78540).
T2 sequence (whole entry): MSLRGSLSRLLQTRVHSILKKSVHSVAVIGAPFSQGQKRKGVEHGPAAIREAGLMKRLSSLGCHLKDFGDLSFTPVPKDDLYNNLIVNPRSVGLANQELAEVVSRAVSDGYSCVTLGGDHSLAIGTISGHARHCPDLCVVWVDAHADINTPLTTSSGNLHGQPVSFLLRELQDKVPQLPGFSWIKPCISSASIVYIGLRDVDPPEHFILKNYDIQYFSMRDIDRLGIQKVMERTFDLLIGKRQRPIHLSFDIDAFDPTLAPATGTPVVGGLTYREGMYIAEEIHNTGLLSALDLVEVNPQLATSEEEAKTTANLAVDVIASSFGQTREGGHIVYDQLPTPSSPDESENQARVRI
Description: in vitro enzyme assay to detect the production of urea directly proportional to the activity of Arginase II. Further: in the data most compounds retested in dose-response had high values. The format is functional. As to conditions: 33.3 µM.

Test [6] deals with T3, Proteasome subunit beta (Trypanosoma cruzi) (UniProt O96673).
T3 sequence (whole entry): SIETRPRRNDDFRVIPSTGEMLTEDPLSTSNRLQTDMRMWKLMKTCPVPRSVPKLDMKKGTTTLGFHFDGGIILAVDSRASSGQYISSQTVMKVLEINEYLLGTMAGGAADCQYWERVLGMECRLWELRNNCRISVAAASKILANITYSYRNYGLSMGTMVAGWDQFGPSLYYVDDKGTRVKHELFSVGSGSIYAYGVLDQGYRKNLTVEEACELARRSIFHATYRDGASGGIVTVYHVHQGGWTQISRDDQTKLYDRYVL
Description: Trypanosoma cruzi proteasome chymotrypsin-like activity (TcProtChymo) assay. Further: in the data most compounds retested in dose-response had high values. The format is functional. The settings on record: 9.37 µM.

The species named for another test is Homo sapiens. Description: To identify inhibition of the IFN signalling (Jak-Stat) pathway via expression of an eGFP reporter gene under the control of an IFN-stimulated response element (ISRE) containing MxA promoter. The format is functional. As to conditions: 30 µM. For orientation: A reporter such as luciferase makes a cellular process visible.
The target of test [7] is T4, Tyrosyl-tRNA synthetase, putative (Trypanosoma cruzi (strain CL Brener)) (UniProt Q4DSP6).
T4 sequence (whole entry): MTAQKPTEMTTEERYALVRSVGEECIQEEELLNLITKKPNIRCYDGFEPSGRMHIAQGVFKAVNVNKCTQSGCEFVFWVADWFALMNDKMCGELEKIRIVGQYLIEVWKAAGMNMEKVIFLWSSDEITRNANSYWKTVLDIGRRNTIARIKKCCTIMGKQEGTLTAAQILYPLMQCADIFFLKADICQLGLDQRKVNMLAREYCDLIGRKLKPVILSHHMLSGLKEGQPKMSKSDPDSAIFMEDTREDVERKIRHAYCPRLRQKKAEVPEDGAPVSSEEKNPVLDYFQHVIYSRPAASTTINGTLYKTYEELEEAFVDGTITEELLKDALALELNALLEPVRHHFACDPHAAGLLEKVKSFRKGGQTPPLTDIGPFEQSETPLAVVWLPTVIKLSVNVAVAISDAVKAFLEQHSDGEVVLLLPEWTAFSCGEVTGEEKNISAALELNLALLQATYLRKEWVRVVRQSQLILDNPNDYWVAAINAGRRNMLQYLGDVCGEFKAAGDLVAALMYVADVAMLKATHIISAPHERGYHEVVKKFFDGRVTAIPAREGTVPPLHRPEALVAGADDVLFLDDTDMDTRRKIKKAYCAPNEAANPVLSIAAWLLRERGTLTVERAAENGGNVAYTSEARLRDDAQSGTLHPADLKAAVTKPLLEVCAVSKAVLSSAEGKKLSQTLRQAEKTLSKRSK
Description: Trypanosoma cruzi tyrosyl tRNA synthetase (TcYRS) _High Tyrosine SOP. Further: in the data most compounds retested in dose-response had high values. The format is functional. As to conditions: 30 µM.

Test [8] deals with T4, Tyrosyl-tRNA synthetase, putative (Trypanosoma cruzi (strain CL Brener)). Description: Trypanosoma cruzi tyrosyl tRNA synthetase (TcYRS) SOP. As to conditions: 30 µM. The class given is functional.
Test [9] concerns the target Chromo domain-containing protein 1 (Saccharomyces cerevisiae (strain ATCC 204508 / S288c) (Baker's yeast)) (UniProt P32657). Description: ScCHD-1 Enzyme Inhibition Assay. Further: in the data most compounds retested in dose-response had high values. The settings on record: 30 µM. The format is functional.

For some assays here: Measured potencies and affinities stand elsewhere.

Chain of Protein translocase subunit SecA (Escherichia coli (strain K12)) (P10408 whole entry): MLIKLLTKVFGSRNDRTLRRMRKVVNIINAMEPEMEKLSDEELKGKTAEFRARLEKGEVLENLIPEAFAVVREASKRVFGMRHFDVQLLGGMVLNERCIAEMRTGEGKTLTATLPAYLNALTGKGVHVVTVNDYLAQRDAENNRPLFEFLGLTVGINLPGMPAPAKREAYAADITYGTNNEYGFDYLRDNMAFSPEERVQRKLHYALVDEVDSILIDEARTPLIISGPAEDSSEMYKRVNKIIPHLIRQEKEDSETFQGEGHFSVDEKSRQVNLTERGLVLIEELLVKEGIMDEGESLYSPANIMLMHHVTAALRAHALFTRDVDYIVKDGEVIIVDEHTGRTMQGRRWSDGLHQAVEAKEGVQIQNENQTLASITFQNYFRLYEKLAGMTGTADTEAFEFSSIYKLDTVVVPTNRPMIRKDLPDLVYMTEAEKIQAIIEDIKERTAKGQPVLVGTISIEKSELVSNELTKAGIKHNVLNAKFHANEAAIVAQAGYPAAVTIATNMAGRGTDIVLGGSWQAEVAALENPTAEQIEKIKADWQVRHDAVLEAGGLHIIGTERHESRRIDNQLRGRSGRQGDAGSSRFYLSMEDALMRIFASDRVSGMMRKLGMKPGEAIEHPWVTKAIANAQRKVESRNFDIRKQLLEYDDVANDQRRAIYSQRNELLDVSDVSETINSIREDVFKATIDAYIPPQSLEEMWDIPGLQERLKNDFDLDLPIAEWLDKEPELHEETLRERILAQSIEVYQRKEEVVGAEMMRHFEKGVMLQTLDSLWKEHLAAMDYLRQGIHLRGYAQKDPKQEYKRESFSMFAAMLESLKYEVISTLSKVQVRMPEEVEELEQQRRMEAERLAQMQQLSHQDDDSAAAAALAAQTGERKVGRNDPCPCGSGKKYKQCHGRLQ
Chain of Chromo domain-containing protein 1 (Saccharomyces cerevisiae (strain ATCC 204508 / S288c) (Baker's yeast)) (P32657 whole entry, the tested form may be a part): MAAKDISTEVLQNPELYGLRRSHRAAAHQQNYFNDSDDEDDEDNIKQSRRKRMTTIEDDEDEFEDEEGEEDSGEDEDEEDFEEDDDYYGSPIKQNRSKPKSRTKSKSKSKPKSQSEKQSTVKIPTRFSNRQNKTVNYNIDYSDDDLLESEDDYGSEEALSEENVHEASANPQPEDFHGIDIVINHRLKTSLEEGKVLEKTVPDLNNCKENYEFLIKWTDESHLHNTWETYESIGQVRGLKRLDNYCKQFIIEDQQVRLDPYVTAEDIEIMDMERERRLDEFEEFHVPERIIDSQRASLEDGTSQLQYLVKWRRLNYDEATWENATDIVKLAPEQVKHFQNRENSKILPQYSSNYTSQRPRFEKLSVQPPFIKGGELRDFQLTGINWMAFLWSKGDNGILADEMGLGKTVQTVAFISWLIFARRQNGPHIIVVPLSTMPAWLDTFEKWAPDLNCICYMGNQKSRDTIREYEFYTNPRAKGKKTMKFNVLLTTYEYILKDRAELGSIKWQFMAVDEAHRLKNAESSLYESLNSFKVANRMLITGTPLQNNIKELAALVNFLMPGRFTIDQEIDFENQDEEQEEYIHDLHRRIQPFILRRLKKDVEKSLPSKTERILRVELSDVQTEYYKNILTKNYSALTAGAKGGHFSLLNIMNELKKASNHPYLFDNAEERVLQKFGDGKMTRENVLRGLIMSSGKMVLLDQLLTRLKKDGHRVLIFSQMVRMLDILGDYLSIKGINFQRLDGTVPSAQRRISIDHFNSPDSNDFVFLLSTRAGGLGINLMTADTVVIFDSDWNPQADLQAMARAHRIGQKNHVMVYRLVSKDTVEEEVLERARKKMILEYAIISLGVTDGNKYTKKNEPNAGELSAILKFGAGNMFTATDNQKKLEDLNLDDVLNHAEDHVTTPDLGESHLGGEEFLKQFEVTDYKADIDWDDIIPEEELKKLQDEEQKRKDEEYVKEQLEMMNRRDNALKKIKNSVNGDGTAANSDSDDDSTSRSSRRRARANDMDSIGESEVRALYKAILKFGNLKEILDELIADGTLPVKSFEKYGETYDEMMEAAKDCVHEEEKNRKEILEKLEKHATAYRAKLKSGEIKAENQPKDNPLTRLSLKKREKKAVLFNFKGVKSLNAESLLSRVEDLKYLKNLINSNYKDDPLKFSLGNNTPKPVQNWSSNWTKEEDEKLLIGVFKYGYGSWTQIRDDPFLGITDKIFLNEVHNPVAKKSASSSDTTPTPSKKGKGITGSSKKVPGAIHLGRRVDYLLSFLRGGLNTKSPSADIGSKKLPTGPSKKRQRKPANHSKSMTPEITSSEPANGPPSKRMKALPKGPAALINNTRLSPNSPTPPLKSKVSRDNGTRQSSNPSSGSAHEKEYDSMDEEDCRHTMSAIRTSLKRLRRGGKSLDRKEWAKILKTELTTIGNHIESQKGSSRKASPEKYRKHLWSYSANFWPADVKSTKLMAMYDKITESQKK

For `Cc1ccsc1C(=O)N1CC(C(=O)NCC2CC2)C2(CCOCC2)C1` (stereo not given), the Percent Effect is -6.49% in test [1]; 7.79% in [2]; 87.3% in test [3]; -3.49% in test [4]; -9.57% in the test on Trypanosoma cruzi; 1.94% in test [5]. In addition, the Percent Effect in [6] was 8.36%; in the test filed under Homo sapiens it was 27.5%; in test [7], 0%; in test [8], -3.85%; in test [9], -7.68%.
Regarding `O=C(Cn1cccnc1=O)NC(Cc1cccs1)c1ccccn1` (stereo not given), the Percent Effect in test [1] is -3.91%; in [2] it was 9.46%; in test [3], 6.77%; in test [4] it was 0.0436%; with Trypanosoma cruzi it was 2.57%; in test [5] it was 5.8%. The Percent Effect in test [6] is 8.27%; in the test listed under Homo sapiens, 15.5%; in test [7], 5.38%; in test [8], 11.7%; in [9], -11.5%.
As to `Clc1ccc(OCCN2CCN(CCn3cncn3)CC2)cc1`, the Percent Effect is -0.515% in test [1]; -5.41% in test [2]; -3.56% in test [3]; 26.8% in test [4]; 8.69% in the test with Trypanosoma cruzi; -2.86% in test [5]. The Percent Effect in test [6] is 4.48%; in the test listed under Homo sapiens, 13.3%; in test [7], 1.59%; in [8], 14.6%; in [9], -8.8%.
In the case of `CS(=O)(=O)N1C[C@@H]2CC[C@H](C1)N(Cc1cscn1)C2=O`, the Percent Effect in test [1] is -4.04%; in test [2] it was 11%; in test [3] it was -5.85%; in test [4] it was 7.01%; in the test with Trypanosoma cruzi it was 6.35%; in test [5], -4.39%. The Percent Effect in [6] is 9.85%; in the test listed under Homo sapiens, 3.89%; in test [7], 6.25%; in test [8], 18.5%; in [9], -6.64%.
For `CCn1ccnc1CN1CCOC(CNc2cccnn2)C1` (stereo not given), the Percent Effect in [1] was -0.964%; in test [2], 18.2%; in [3], -6.06%; in [4], 5.48%; in the test with Trypanosoma cruzi, 1.5%; in test [5], 2.85%. Further, the Percent Effect is 16.4% in test [6]; 17.5% in the test listed under Homo sapiens; 4.85% in [7]; 19.5% in test [8]; -8.74% in test [9].
For `O=C(Nc1cccnc1)[C@H]1C[C@@H]2CCN(c3nncs3)C[C@H]2O1`, the Percent Effect in test [1] was -0.711%; in test [2] it was 5.41%; in test [3], -5.74%; in test [4] it was -1.47%; with Trypanosoma cruzi it was 2.54%; in test [5] it was -2.08%. In addition, the Percent Effect in test [6] is 10.4%; in the test listed under Homo sapiens, 4.24%; in [7], 10.9%; in [8], 13.4%; in test [9], -4.77%.
On to `O=C(NCc1ccccc1)c1nnc2ccc(N3CCOCC3)cc2n1`, for which the Percent Effect is -4.99% in test [1]; -1.33% in [2]; 67.7% in [3]; 2.19% in test [4]; -3.73% with Trypanosoma cruzi; -10.4% in [5]. Besides, the Percent Effect in test [6] was 14.1%; in the test filed under Homo sapiens, 4.89%; in test [7], 6.35%; in [8], 7.69%; in test [9], -13.2%.
Turning to `CC(C)n1cc(CN2CCCN(C(=O)c3ccc[nH]3)CC2)cn1`, the Percent Effect in test [1] is -1.88%; in test [2] it was 13.5%; in [3] it was -0.748%; in test [4], -5.21%; with Trypanosoma cruzi, 2.73%; in [5] it was 15.8%. Also, the Percent Effect is 20.2% in test [6]; -10.5% in the test listed under Homo sapiens; 12.9% in test [7]; 13.4% in [8]; -0.327% in [9].
Regarding `COc1cccc(CN2CCC(c3cc(O)nc(C)n3)C2)c1` (stereo not given), the Percent Effect in test [1] was -3.18%; in [2], 12.2%; in [3] it was 6.93%; in [4], 3.66%; in the test on Trypanosoma cruzi, 2.37%; in test [5], -3.02%. Besides, the Percent Effect in [6] was 11.7%; in the test filed under Homo sapiens, 29.9%; in test [7], 6.45%; in test [8], 14.3%; in [9], -5.62%.
Turning to `CC(C)NC(=O)N1CCc2ncc(CN3CCOCC3)n2CC1`, the Percent Effect is 1.23% in test [1]; 0% in test [2]; 6.6% in test [3]; 1.59% in [4]; -4.2% with Trypanosoma cruzi; 0.319% in [5]. Further, the Percent Effect in test [6] amounted to 14%; in the test listed under Homo sapiens, 4.62%; in [7], 3.24%; in test [8] it was 7.69%; in [9] it was 1.69%.

(Values after ChEMBL document CHEMBL3988442, “University of Dundee, Small-Polar-MMV Screening Library” (2021).)
